These results are taken from ChEMBL document CHEMBL3988442, “University of Dundee, Small-Polar-MMV Screening Library” (2021).

Out of some 69,000 compounds screened, about 1,000 (1.4%) showed an effect of 50% or more. Only a selection was taken, and strong results are over-represented in it overall.

This experiment concerns Leishmania donovani. The experiment is described as follows: Leishmania intramacrophage assay. The format is functional, organism-based. Further details: scale not given: in the data most compounds retested in dose-response had high values.

On to `OCCN1CCN(CC(O)c2ccc(C(F)(F)F)cc2)CC1` (stereo not drawn), for which the “Percent Effect” value (30.3 µM, […]) is 28.06%.

With `CC(NCC1CCN(CCO)CC1)c1ccc(Cl)cc1` (stereo not drawn), the “Percent Effect” value (30.3 µM, […]) is on record as 77.33%. On the same count and under the same terms, next, `CN(CC1CCN(CCO)CC1)CC(O)c1ccc(F)c(F)c1` (stereo not drawn): 32.26%; `CC(NCC1CCN(CCO)CC1)c1ccc(OC(F)(F)F)cc1` (stereo not drawn): 36.61%. In the case of `CC(NC1CCN(CCS(C)(=O)=O)CC1)c1ccc(Cl)cc1` (stereo not drawn), the “Percent Effect” value (30 µM, 30.03 µM) turned out to be 14.89%. For `CC(NCC1CCN(CCO)CC1)c1ccc(F)c(Cl)c1` (stereo not drawn), the “Percent Effect” value (30.3 µM, […]) was found to be 55.27%.

With `Cc1ccc(CNC(=O)CNCC2CCN(CCO)CC2)s1`, where the note is “30.3 µM, […]”, the “Percent Effect” value stood at 12.94%. On the same count and under the same terms, the value for `CC(NCC1CCN(CCO)CC1)c1ccc(C(F)(F)F)cc1` (stereo not drawn) was 77.37%. As to `CC(NCC1CCN(CCO)CC1)c1cccc(Cl)c1` (stereo not drawn), for the setting “30.3 µM, […]”, the “Percent Effect” value was 73.65%.

In the case of `CC(NCC1CCN(CCO)CC1)c1cccnc1` (stereo not drawn), the “Percent Effect” value (30.3 µM, […]) amounted to 10.64%.

As for `COC1CCN(CCNC(=O)NC(C)c2cccc(Cl)c2)CC1` (stereo not drawn), the “Percent Effect” value (30.3 µM, […]) was determined as 6.711%. Still for that read-out and setting: the value for `COc1ccc(CNCC2CCN(CCO)CC2)cc1F` was 13.13%.

For the compound `O=C(O)C(F)(F)F.O=S(=O)(C1CC1)N1CCOCC2(CCN(c3ccccn3)C2)C1` (stereo not drawn), where the note is “30 µM, 30.03 µM”, the “Percent Effect” value is recorded as -13.08%. On to `CC(C)N(C)Cc1nnn2c1CN(Cc1cccnc1)CCC2.O=C(O)C(F)(F)F.O=C(O)C(F)(F)F.O=C(O)C(F)(F)F`, for which the “Percent Effect” value (30.3 µM, […]) was -19.03%.

Take `FC(F)(F)c1cc(C2CCNCC2)nc(-c2ccsc2)n1`: the “Percent Effect” value (30.3 µM, […]) was 3.687%. For the compound `CN(Cc1ccccc1)S(=O)(=O)N1C[C@H](C2CC2)[C@@H](N)C1`, the “Percent Effect” value (30.3 µM, […]) amounted to 11.31%. On the same count and under the same terms, the value for `CCc1nc(CN(C)C2CCN(CCc3ccncc3)C2)no1` (stereo not drawn) was 23.01%; that for `Cc1noc(CN(C)CC2CCN(CCO)CC2)n1` was 19.09%.

For `COc1ccc(CCN2CCCC(Cn3nc(C)nc3C)C2)cc1` (stereo not drawn), under “30 µM, 30.03 µM”, the “Percent Effect” value was 18.76%. Consider `Cc1nc(CN(C)C2CCN(CCc3ccc4c(c3)CCO4)C2)no1` (stereo not drawn), for which the “Percent Effect” value (30 µM) is listed as 14.02%. The same measure, in the same setting: the value for `Cc1nc(CN(C)C2CCN(CCc3cnn(C)c3)C2)no1` (stereo not drawn) was 5.885%; that for `Cc1nc(C)n(CC2CCCN(CCc3ccccc3)C2)n1` (stereo not drawn) was 25.36%. Consider `O=C(CCOc1ccccc1)NS(=O)(=O)Cc1ccccc1`, for which the “Percent Effect” value (30.3 µM, […]) was found to be 8.588%. On the same count and under the same terms, next, `CCO[C@H]1CC[C@H]2[C@H]1OCCN2C(=O)CC1=CCCCC1`: 2.273%. In the case of `Cn1cnc(S(=O)(=O)N2CCCC2)c1Cl`, where the note is “30 µM, 30.03 µM”, the “Percent Effect” value is 14.79%. For the compound `O=C(NCCc1cccc(F)c1)c1nc2c(s1)CCCN2C(=O)C1CC1`, the “Percent Effect” value (30.3 µM, […]) stood at 44.4%. On the same count and under the same terms, next, `CCN(Cc1ccoc1)C(C(N)=O)c1cccc(Br)c1` (stereo not drawn): 23.25%; `CN(c1ncc(S(N)(=O)=O)s1)C1CCc2ccccc2C1` (stereo not drawn): 53.12%.

With `CN(c1ncc(S(N)(=O)=O)s1)C1CCC1`, the “Percent Effect” value (30.3 µM, […]) is given as 27.02%.

As to `CN(c1ncc(S(N)(=O)=O)s1)C1CCc2ccccc21` (stereo not drawn), the “Percent Effect” value (30.3 µM, […]) was determined as 21.68%. Still for that read-out and setting: next, `O=C(NC1CCC1)C1=NOC2(CCN(Cc3ccccc3)C2)C1` (stereo not drawn): 18.41%. Same read-out and setting: the value for `CNC(=O)CN1CCOCC2(C1)CN(C(=O)CC(C)C)CCO2.O=C(O)C(F)(F)F` (stereo not drawn) was 52.6%; that for `CCCC(=O)N1CCOC2(COCCN(CC(=O)NC)C2)C1.O=C(O)C(F)(F)F` (stereo not drawn) was -9.456%; that for `CNC(=O)CN1CCOCC2(C1)CN(C(=O)C(C)C)CCO2.O=C(O)C(F)(F)F` (stereo not drawn) was -36.06%. Same read-out and setting: next, `NCCc1n[nH]c(=O)n1-c1cccc2ccccc12`: -1.188%; `COc1ccc2nnc(CCCC(=O)NCc3ccccc3)n2n1`: -8.358%. As for `COc1ccc2nnc(CCCC(=O)NCc3ccccc3OC)n2n1`, where the note is “30.3 µM, […]”, the “Percent Effect” value was -10.21%. As for `COc1ccc2nnc(CCCC(=O)NCc3ccccc3F)n2n1`, the “Percent Effect” value (30.3 µM, […]) is 59.63%. Same read-out and setting: next, `Cn1nccc1CNC(=O)CCn1nc(C(F)(F)F)cc1C1CC1`: -48.51%; `CC(C)c1cc(=O)[nH]c(C(C)(C)N)n1.Cl`: -1.615%; `Cc1nc(-n2nc(C3CC3)cc2NC(=O)C(C)C)[nH]c(=O)c1C`: 15.32%.

`CCCc1cc(=O)[nH]c(-c2cccc(CN3CCCCCC3)c2)n1`: the “Percent Effect” value (30.3 µM, […]) is reported as -12.61%. In the case of `Cc1cc(=O)[nH]c(-n2nc(C3CC3)cc2N)n1`, the “Percent Effect” value (30.3 µM, […]) is 77.1%. In the case of `CCc1c(C)nc(-n2nc(C3CC3)cc2NC(C)=O)[nH]c1=O`, where the note is “30.3 µM, […]”, the “Percent Effect” value came to 18.69%.

With `CC(=O)Nc1cc(C2CC2)nn1-c1nc(C)c(C)c(=O)[nH]1`, under “30.3 µM, […]”, the “Percent Effect” value is reported as -16.88%. On to `CCCc1cc(=O)[nH]c(-n2nc(-c3cccs3)cc2N)n1`, for which, where the note is “30.3 µM, […]”, the “Percent Effect” value is -5.205%. Still for that read-out and setting: next, `Cc1cc(=O)[nH]c(-n2nc(-c3cccs3)cc2N)n1`: -7.901%; `Cc1cc(=O)[nH]c(-n2nc(-c3ccccc3)cc2N)n1`: 15.58%; `CC(NC(=O)CCc1nc(C(C)(C)C)no1)c1nnc2n1CCC2` (stereo not drawn): 10.79%. For `CNC(=O)CCS(=O)(=O)Cc1cc(Cl)c2c(c1)OCCO2`, where the note is “30 µM”, the “Percent Effect” value was 6.265%.

In the case of `O=C(CN1CCC(C(=O)c2cc(F)ccc2F)CC1)NC1CC1`, the “Percent Effect” value (30.3 µM, […]) is given as 20.49%. With `CNC(=O)C(NC(=O)CCc1cccc(OC2CCCC2)c1)C(C)C` (stereo not drawn), where the note is “30.3 µM, […]”, the “Percent Effect” value came to 1.65%. On the same count and under the same terms, next, `Cc1nsc(C(=O)NCCCc2ccccc2)n1`: 7.564%. Regarding `Cc1nc(C2CCCN2C(=O)Cn2cncn2)no1` (stereo not drawn), the “Percent Effect” value (30 µM) is 21.12%.

Consider `CCOC(=O)c1sc2ccsc2c1CNC(=O)COC`, for which the “Percent Effect” value (30 µM) turned out to be 13.66%. `O=C(NCC(O)c1ccoc1)Nc1cccs1` (stereo not drawn): under “30.3 µM, […]”, the “Percent Effect” value amounted to 10.34%. Turning to `CCC(CC)(CCO)CNC(=O)c1ccon1`, the “Percent Effect” value (30.3 µM, […]) amounted to 7.917%.

For the compound `COCc1ccccc1CNCc1c(C(C)C)nn(C)c1N(C)C`, for the setting “30 µM”, the “Percent Effect” value came out at 21.29%. In the case of `CC(C)c1nn(C)c(N(C)C)c1CNCc1ccccc1CN(C)C`, the “Percent Effect” value (30 µM, 30.03 µM) was found to be 50.34%. Consider `CC(C)c1nn(C)c(N(C)C)c1CNCc1ccccc1CO.Cl`, for which, under “30 µM”, the “Percent Effect” value is on record as 5.046%.

Regarding `O=C1N(C2CCCCC2)CCCC12CCN(S(=O)(=O)c1cccnc1)C2` (stereo not drawn), the “Percent Effect” value (30.3 µM, […]) came to 18%.

With `O=C(NC1CCCC1)[C@@H]1C[C@@H]2CCN(Cc3ccoc3)C[C@H]2O1.O=C(O)C(F)(F)F`, the “Percent Effect” value (30.3 µM, […]) was 62.18%.

In the case of `O=C(NC1CCC1)[C@@H]1C[C@@H]2CCN(CCc3ccccc3)C[C@H]2O1.O=C(O)C(F)(F)F`, the “Percent Effect” value (30.3 µM, […]) was -19.62%. Same read-out and setting: next, `CNC(=O)[C@H]1C[C@@H]2CN(Cc3cccc(C)c3)C[C@H]1O2.O=C(O)C(F)(F)F`: 36.09%. Same read-out and setting: next, `CC(C)NC(=O)[C@@H]1C[C@@H]2CCN(Cc3ccoc3)C[C@H]2O1.O=C(O)C(F)(F)F`: 11.62%; `CNC(=O)[C@H]1C[C@@H]2CN(Cc3ccc(C)cc3)C[C@H]1O2.O=C(O)C(F)(F)F`: 47.12%. Same read-out and setting: the value for `CNC(=O)[C@H]1C[C@@H]2CN(Cc3ccccc3)C[C@H]1O2.O=C(O)C(F)(F)F` was 55.32%; that for `O=C(NCC1CC1)[C@H]1C[C@@H]2CCN(CCc3ccccc3)C[C@H]2O1.O=C(O)C(F)(F)F` was -22.31%; that for `CNC(=O)[C@H]1C[C@@H]2CCN(CCc3ccccc3)C[C@@H]2O1.O=C(O)C(F)(F)F` was 53.78%. Consider `COCCNC(=O)[C@H]1C[C@@H]2CCN(CCc3ccccc3)C[C@H]2O1.O=C(O)C(F)(F)F`, for which the “Percent Effect” value (30.3 µM, […]) is given as 57.9%. Still for that read-out and setting: next, `COCCNC(=O)[C@H]1C[C@@H]2CCN(CCc3ccccc3)C[C@@H]2O1.O=C(O)C(F)(F)F`: 34.91%; `O=C(NC1CC1)[C@@H]1C[C@@H]2CCN(Cc3ccoc3)C[C@@H]2O1.O=C(O)C(F)(F)F`: 29.69%.

As for `O=C(NC1CC1)[C@H]1C[C@@H]2CCN(CCc3ccccc3)C[C@H]2O1.O=C(O)C(F)(F)F`, the “Percent Effect” value (30 µM, 30.03 µM) is recorded as 7.043%.
